Sampled rows, rich in hits. Any-hit rate of the full collection: about 0.26%.
TSHR antag = human thyrotropin receptor antagonism; P16473; TSHR-expressing cells, TSH-stimulated cAMP HTRF, 2 h; hits give low values; 0.2% of 330,000 active; activity change, negative = inhibition, % at 11.5 µM;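 active = activity change below a set negative limit, meaning inhibition stronger than a set level, cut at about -70% in these data; inconclusive = activity change between two set negative limits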
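Competitive HTRF cAMP read-out (cryptate anti-cAMP antibody, cAMP-d2; 30 min, room temperature) in freshly harvested TSHR cells. Compounds added before TSH at EC80 (4nM final), followed by 2 hours' incubation at 37 deg C.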
CBFb-RUNX1 inh = inhibitors of human CBF-beta and RUNX1 interaction; Q01196+Q13951; AlphaScreen CBFb-His/RUNX1-biotin binding, biochemical; Potency, µM (top dose mostly 59.8 µM), usual class: inhibitors; 230,000 tested, under 10 active; AID 1477
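His-tagged CBF-beta and biotinylated RUNX1 (30 nM each) were premixed 20 min at room temperature, exposed to compound for 15 min, then given nickel-chelate and streptavidin AlphaScreen beads (50 ng each). After 90 min, AlphaScreen signal was read.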
PTAP TSG101 blk = blocks PTAP/TSG101 interaction to inhibit HIV-1 budding; AID 493005; 340,000 tested, under 10 active; Potency, µM (doses to about 115 µM), most hits filed as inhibitors; Q99816; Fluorescence polarization, FITC-PTAP peptide / Tsg101 binding; active = well fitted inhibition curve with a large enough effect in the main read-out, with a control signal flat, not every such curve was filed as active; inconclusive = small, poorly fitted or top-dose-only effect, or effect the other way, or a change in a side signal; inactive = no such curve, though single readings can be large or run the other way
Target sequence (Q99816 whole entry, looked up): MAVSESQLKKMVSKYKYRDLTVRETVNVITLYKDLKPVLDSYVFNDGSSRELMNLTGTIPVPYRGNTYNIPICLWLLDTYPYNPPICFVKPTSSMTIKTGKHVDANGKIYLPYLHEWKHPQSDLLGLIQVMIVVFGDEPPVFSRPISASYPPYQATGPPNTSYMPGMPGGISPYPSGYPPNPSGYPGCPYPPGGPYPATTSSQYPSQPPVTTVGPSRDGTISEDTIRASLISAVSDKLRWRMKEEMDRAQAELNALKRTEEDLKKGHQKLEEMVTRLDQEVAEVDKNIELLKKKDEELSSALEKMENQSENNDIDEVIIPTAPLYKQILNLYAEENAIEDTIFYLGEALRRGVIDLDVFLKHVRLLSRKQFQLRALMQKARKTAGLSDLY
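FP read-out: FITC-PTAP peptide, 50 nM final, binding Tsg101 binding domain, 10 uM final; 20 min, r.t.; 10 mM HEPES pH 7.5, 0.15 M NaCl, 0.01% Tween 20, 3 mM EDTA, 0.1 mM TCEP.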
Integrin act MD = integrin-mediated muscular dystrophy alleviation activation | Potency, µM (doses to about 38.3 µM), actives largely listed as activators | AID 624291 | 0.064% of 350,000 active | alpha7betagal myoblasts, beta-gal FDG fluorescence, 48 h; also: nearly all actives have a fitted effect of over 60% in size
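alpha7betagal+/- myoblasts (passage 13, 250/well) treated 48 h at 37C with compounds at 1:260 dilution of DMSO stock. Lysed, then beta-galactosidase activity read as FDG fluorescence (ex 480/em 540) after 30 min, with pre-read for autofluorescence.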
TCR activator = activators of T cell receptors. primary human leukocytes, anti-CD3, IL-2 HTRF, 48 h. Potency, µM (titrated, usually from 9.22 µM), hits mostly activators. 330,000 tested, under 10 active. AID 504894
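Primary human leukocytes incubated 48 hr with anti-CD3 beads plus compound, without co-stimulation. Secreted IL-2 measured by HTRF (europium cryptate/d2 anti-IL-2 pair, 320 nm excitation, 665 nm emission).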
MBNL1-CUG inh = blocks human MBNL1 binding to CUG repeat RNA. Q9NR56. TR-FRET MBNL1-His/biotin-(CUG)12 binding, 665/545 ratio. Potency, µM (series often up to 57.5 µM), most hits filed as inhibitors. 0.036% of 280,000 active. AID 2675; active = well fitted inhibition curve with a large enough effect in the signal ratio, with a control signal flat, not every such curve was filed as active; inconclusive = small, poorly fitted or top-dose-only effect, or effect the other way, or a change in a side signal; inactive = no such curve, though single readings can be large or run the other way; the % refers to the signal ratio
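Ratiometric TR-FRET (665 over 545 nm, excitation 340 nm) tracks disruption of MBNL1-His/biotin-(CUG)12 complex after 60 min at room temperature, with compounds at 92 nM to 58 uM final.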
Numbers stand for hits; i = inactive; ? = inconclusive; nt = no result given; [ ] = another dose, or the depositor's remark. Unless noted, calls follow the shape of the dose curve; as a rule, active = well fitted curve in the direction sought with a large enough effect; inconclusive = small, poorly fitted or top-dose-only effect, or another doubt; inactive = no such curve, though single readings can be large; an effect the other way counts as inactive or inconclusive.

SMILES	TSHR antag	CBFb-RUNX1 inh	PTAP TSG101 blk	Integrin act MD	TCR activator	MBNL1-CUG inh
Cc1nc(N/N=C/c2cccnc2)cc(N2CCOCC2)n1	nt	nt	nt	i	nt	nt
O=C(COc1cc2oc(=O)c3c(c2cc1Cl)CCC3)NCC1CCC(C(=O)O)CC1 (stereo unspecified)	i	nt	i	?	i	i
COc1ccccc1CNS(=O)(=O)c1cc(-c2cc(C)no2)ccc1C(C)C	-80.1	nt	i	i	i	i
COC(CNC(=O)c1cn(C)c2ccc(S(=O)(=O)N3CCOCC3)cc2c1=O)OC	-118.4	nt	i	i	i	i
Cc1cccc(C(=O)Nc2ccc(N3CCC(CCN4CCOCC4)CC3)c(C(=O)O)c2)c1	i	nt	nt	nt	nt	nt
O=[N+]([O-])c1ccc(N2CCN(c3ccccc3F)CC2)nc1	i	nt	i	5.62µM	i	i
COC(=O)CN1C(=O)COc2ccc(S(=O)(=O)N3CCCCC3)cc21	nt	nt	nt	i	nt	nt
Cc1nc2c([nH]1)C1(CCN(Cc3ccccc3)CC1)C(C#N)=C(N)O2	i	i	i	12.6µM	i	i
Cc1ccc(CCNC(=O)Cn2ncc3c([nH]c4ccccc43)c2=O)cc1	i	nt	i	i	i	i
CC1CCCCN1c1ncnc(N)c1[N+](=O)[O-] (stereo unspecified)	i	i	i	4.47µM	i	?
Oc1ccc(COC2CCN(Cc3ccccc3)C2)c2cccnc12 (stereo unspecified)	i	nt	nt	nt	nt	nt
O=C(CC1C(=O)NCCN1Cc1cccc(F)c1F)NCCCC1CCCC1 (stereo unspecified)	-82.4	nt	i	i	i	i
Cc1nc(N2CCN(S(=O)(=O)c3ccccc3C#N)CC2)c2c(-c3ccccc3)csc2n1	-79	nt	i	i	i	nt
C(=NOCc1ccccc1)c1ccncc1	nt	nt	i	i	i	nt
O=C(Nc1ccc(Oc2cccnc2)cc1)c1ccccc1F	i	i	i	i	i	i
CNC(=O)/C(=C\c1cccc(Oc2ccccc2)c1)NC(=O)c1ccccc1	i	i	i	11.2µM	i	i
CC(C)(CC(=O)O)CC(=O)N1CCCN(c2nccc(C(F)(F)F)n2)CC1	i	nt	i	4µM	i	i
CCCCc1nc2ccccc2c(N)c1CCC (tested in a mixture with another compound)	i	i	i	11µM	i	?
CCNc1nc(C23CC4CC(CC(C4)C2)C3)cs1	-73.2	i	i	i	i	i
O=C(N/N=C/c1ccccc1)c1cc(=O)[nH]c2ccccc12	i	i	i	i	i	i
O=C(CN1CCOCC1)Nc1nc2cc([N+](=O)[O-])ccc2s1	i	i	i	i	i	?
Cc1ccc(S(=O)(=O)NCCNS(=O)(=O)c2ccc(C)cc2)cc1	-83	nt	i	i	i	i
O=C(Cn1cnc2ccccc21)Nc1cccc([N+](=O)[O-])c1	i	i	i	i	i	nt
O=C(Nc1cc(Br)ccc1O)C1CC(c2ccccc2Cl)=NO1 (stereo unspecified)	i	nt	i	13µM	i	i
COc1cccc(-c2cc(C(=O)Nc3cccnc3Cl)no2)c1	i	nt	i	?	i	i
SMILES	TSHR antag	CBFb-RUNX1 inh	PTAP TSG101 blk	Integrin act MD	TCR activator	MBNL1-CUG inh
Cc1ccc(CNc2ncnc3ccc(-c4c(C)noc4C)cc23)o1	nt	i	nt	nt	nt	nt
CN1C2CC(OC(=O)C(CO)c3ccccc3)C[C@@H]1[C@H]1OC21 (stereo partly specified)	nt	i	nt	nt	nt	nt
COc1ccc(O)c(/C=N/NC(=O)c2cc(=O)[nH]c3ccccc23)c1	i	nt	i	5.6µM	i	i
COC(=O)CN1C(=O)COc2ccc(S(=O)(=O)N3CCCC3)cc21	-135	nt	i	i	i	i
N#Cc1c(F)cccc1N1CCN(Cc2ccc3c(c2)OCO3)CC1	-90	nt	i	i	i	i
CNc1nnc(SCC(=O)c2cc(C)n(C3CC3)c2C)s1	i	nt	i	12.6µM	i	nt
